Hit rate of the full screen: of about 350,000 compounds, about 31,000 (8.9%) were called active. A call without a number means that no potency is given here. Not shown: some 15% with an inconclusive outcome. This is one part of a sample in which actives are shown more often than they occur. The call rests on the fitted dose curve; in most records, active means well fitted inhibition curve with a large enough effect; inconclusive means small, poorly fitted or top-dose-only effect; inactive means no such curve, though single readings can be large or run the other way.
target: Histone-lysine N-methyltransferase EHMT2 (Homo sapiens) (UniProt Q96KQ7); assay: qHTS Assay for Inhibitors of Histone Lysine Methyltransferase G9a; details: G9a H3K9 monomethylation, AlphaScreen, 2 h; series mostly up to 59 µM; further: nearly all actives have a fitted effect of over 75% in size
Method in brief: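 AlphaScreen read-out: biotin-H3K9 peptide (500 nM) methylation by 20 nM enzyme with 20 uM SAM, 2 h at room temperature after 15 min compound preincubation; anti-monomethyl H3K9 antibody plus donor/acceptor beads, 10 min dark.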
Potency means the concentration at half of the fitted maximal effect.

Histone-lysine N-methyltransferase EHMT2 (Homo sapiens), sequence (Q96KQ7 913-1193 limits assumed): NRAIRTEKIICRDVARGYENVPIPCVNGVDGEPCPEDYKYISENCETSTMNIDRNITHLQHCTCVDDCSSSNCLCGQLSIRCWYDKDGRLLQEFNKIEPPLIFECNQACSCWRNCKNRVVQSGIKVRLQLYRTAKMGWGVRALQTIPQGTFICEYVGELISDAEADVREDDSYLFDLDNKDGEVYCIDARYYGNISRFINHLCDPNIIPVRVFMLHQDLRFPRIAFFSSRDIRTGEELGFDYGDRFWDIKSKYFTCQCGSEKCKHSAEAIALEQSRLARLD

Compound	Potency	activity, negative = inhibition
COc1ccc(-c2nnc(SCc3cccnc3)o2)cc1	inactive	–
COc1ccc(C(=O)NC(=S)N2CCNC(=O)C2CC(=O)OC(C)C)cc1 (stereo unspecified)	25.1 µM (active)	–
CCOc1ccc(NC(=O)Cn2cc(C(=O)c3ccc(C)cc3)c(=O)c3cc4c(cc32)OCCO4)cc1	inactive	–
Cc1cc(CN(C)C(=O)c2cc(COc3ccc(C)c(C)c3)on2)n[nH]1	inactive	–
COc1ccc(C=C(C#N)C#N)c(CSc2ccccn2)c1	inactive	–
Cc1ccc(S(=O)(=O)N(C)C)cc1NC(=O)C(C)OC(=O)c1ccc2ccccc2n1 (stereo unspecified)	–	10.5% [at 2.33 µM] (inactive)
CCC(=O)Nc1ccc(S(=O)(=O)Nc2c(NC)c3ccccc3oc2=O)cc1	inactive	–
CN(Cc1ccccc1)C(=O)c1cn(C)c2ccc(S(=O)(=O)N3CCCCC3)cc2c1=O	inactive	–
COc1ccc(N2CCN(S(=O)(=O)c3cc4c5c(c3)C(C)C(=O)N5CCC4)CC2)cc1 (stereo unspecified)	44.7 µM (active)	–
Cc1ccc(Cl)cc1N1CCN(C(=O)C2CCC(CNS(=O)(=O)c3cccs3)CC2)CC1 (stereo unspecified)	inactive	–
CC1CCN(c2ccc(-c3ccc(NC(=O)c4ccco4)cc3)nn2)CC1	inactive	–
CCc1cccc(C)c1NC(=O)CSc1nnc(-c2ccco2)n1N	–	11.7% [at 0.501 µM] (inactive)
Nn1c(SCC(=O)NC(=O)NC2CCCC2)nnc1-c1ccccc1F	inactive	–
S=C(NCc1ccco1)NCc1ccccc1Cl	inactive	–
COc1ccc(NC(=O)CS(=O)(=O)c2ccccc2)cc1	–	8.71% [at 102 µM] (inactive)
COc1ccc(-c2nnc(SCC(=O)NC3CCCCC3)o2)cc1OC	inactive	–
CC(C)Oc1ccc(/C=C(\NC(=O)/C=C/c2ccco2)C(=O)NCCc2nc3ccccc3[nH]2)cc1	39.8 µM (active)	–
COc1cccc(CN2CCNC(=O)C2CC(=O)N(C)CCc2ccccn2)c1 (stereo unspecified)	44.7 µM (active)	–
CCCOc1ccc(-c2c(C(=O)N/N=C/c3ccco3)nnn2-c2nonc2N)cc1	–	19.6% [at 102 µM] (inactive)
Cc1ccc2cccc(NC(=O)c3ccc(OC(C)C)cc3)c2n1	inactive	–
Cc1ccc(-c2nc3ccccn3c2Nc2c(C)cccc2C)o1	12.6 µM (active)	–
CCOC(=O)c1ccc(CSc2nnc3cc(C)c4ccccc4n23)cc1	inactive	–
CCOC(=O)CCCN1CC(O)=C(c2nc3ccccc3s2)C1=N	–	-0.107% [at 102 µM] (inactive)
O=C(COc1ccc(Cl)cc1)Nc1ccccc1OCc1cc(=O)n2ccccc2n1	inactive	–
Cc1nn(C(C)C(=O)NCCC2=CCCCC2)c(=O)c2nn(-c3ccccc3)c(C)c12 (stereo unspecified)	inactive	–
CCOC(=O)c1c(-c2ccccc2)oc2ccc(OCC(N)=O)cc12	inactive	–

— PubChem BioAssay AID504332 (National Center for Advancing Translational Sciences (NCATS), 2011)
